Only some compounds are listed: those with a hit (about 1.9% of all), similar ones and a draw of the others.
RXFP1 antag – blocks the human relaxin receptor RXFP1; Q9HBX9; HEK293-RXFP1, relaxin-stimulated cAMP HTRF, 30 min; hits give low values; activity change, negative = inhibition, % at 57.5 µM; 350,000 tested, 0.59% active; AID 1259400;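 active = activity change of -60% or lower, but not beyond a set lower limit; inconclusive = change between -60% and -40%, or beyond the set limit; inactive = change above -40%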; also: % is scaled to controls: 0 for no effect and ±100 for the full control effect
Giardia kill – kills Giardia lamblia | Giardia lamblia trophozoite viability | 340,000 tested, 0.15% active | activity change, % at 7.66 µM, hits read low; in the data active = activity change below about -80%; inconclusive = between about -30% and that limit;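 also: parasites exposed to compound for two days anaerobically before the ATP read; % is scaled to controls: 0 for no effect and ±100 for the full control effect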
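Trophozoites 100 cells/well + cpd; 48 hrs, 37 deg C, anaerobic. ATPLite 1-Step added, 15-30 min RT, luminescence read (ATP-based viability).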
IL2 activator – activators of IL-2; activation, % (series mostly up to about 46 µM); 360,000 tested, 0.065% active; IL-2 activation reporter assay, cell-based qHTS; stimulated with anti-CD3/CD4/CD28 beads; in transgenic mouse T cells; in the data active = activation above about 50%; inconclusive = mostly about 30% to 49%; also: 0% is about no effect
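Unstimulated transgenic mouse T cells; 60-min compound exposure; bead-based TCR/CD4/CD28 stimulation; 18 h culture, 37 degrees C; dual fluorescence (EGFP, DsRed) plate cytometry.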
RXFP1 ag – activates the human relaxin receptor RXFP1 | Q9HBX9 | HEK293T-RXFP1 cAMP TR-FRET, 30 min; response scale: percent of porcine relaxin response, buffer zero | Potency, µM (doses to about 57.5 µM), without a hit: at the highest dose activation, hits mostly activators | 370,000 tested, 0.3% active | AID 2676; also: potency is read from the fitted curve at half-maximal effect; % is scaled to controls: 0 for no effect and ±100 for the full control effect; nearly all actives have a fitted effect of over 60% in size
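HEK293T cells stably expressing RXFP1 were pretreated with the PDE4 inhibitor Ro 20174, exposed to compounds for 30 min at 37C, lysed, and cAMP was read by TR-FRET. Data normalized to buffer (basal) and 29 nM porcine relaxin (100%).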
BRCA1 expr up – activators of BRCA1 expression; MCF7-BRCA1-FFLuc reporter, luminescence, 48 h; response scale: scaled: vehicle 0%, 10 µM genistein 100%; 380,000 tested, 1.1% active; Potency, µM (top dose mostly 46.1 µM), for inactives: top-dose activation, actives largely listed as activators; also: potency is read from the fitted curve at half-maximal effect; nearly all actives have a fitted effect of over 80% in size
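MCF7-BRCA1-FFLuc, 2000 cells/well; 2 h attach, 37 °C/5% CO2; compound 48 h; luciferase substrate 15 min; luminescence end-point. Norm. to genistein 10 microM max activation and DMSO; concentration-response curves fitted.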
NPSR antag – blocks cAMP signaling of the human neuropeptide S receptor | Q6W5P4 | CHO-NPSR cells, cAMP TR-FRET, antagonist mode | Potency, µM (titrated, usually from 38.3 µM), inactives show at the highest dose activity change, negative = inhibition, actives largely listed as inhibitors | 220,000 tested, 1% active; also: potency is read from the fitted curve at half-maximal effect; % is scaled to controls: 0 for no effect and ±100 for the full control effect; nearly all actives have a fitted effect of over 50% in size
Target sequence (Q6W5P4 whole entry, looked up): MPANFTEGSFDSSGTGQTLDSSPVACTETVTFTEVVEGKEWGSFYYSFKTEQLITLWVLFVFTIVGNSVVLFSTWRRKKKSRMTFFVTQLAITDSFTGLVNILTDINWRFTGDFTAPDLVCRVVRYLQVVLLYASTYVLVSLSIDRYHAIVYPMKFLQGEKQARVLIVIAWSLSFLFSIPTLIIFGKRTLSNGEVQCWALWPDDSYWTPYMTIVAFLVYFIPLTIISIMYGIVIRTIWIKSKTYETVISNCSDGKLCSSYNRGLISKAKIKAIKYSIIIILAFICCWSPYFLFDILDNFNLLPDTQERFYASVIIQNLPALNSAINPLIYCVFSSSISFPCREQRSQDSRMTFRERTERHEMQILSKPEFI
An asterisk follows results filed as active; ? = inconclusive; . = no result shown; [ ] = remark or other dose. Unless noted, calls follow the shape of the dose curve; as a rule, active = well fitted curve in the direction sought with a large enough effect; inconclusive = small, poorly fitted or top-dose-only effect, or another doubt; inactive = no such curve, though single readings can be large; an effect the other way counts as inactive or inconclusive.

SMILES	RXFP1 antag	Giardia kill	IL2 activator	RXFP1 ag	BRCA1 expr up	NPSR antag
COc1cccc(/C=C/C(=O)c2ccc[nH]2)c1	-6	-3	2	0%	7.9µM*	3%[46.1 µM]
O=C(NCC1CN(c2ccc(N3CCOCC3=O)cc2)C(=O)O1)c1ccc(Cl)s1 (stereo not given)	10	.	.	.	.	.
CCC1CCCCN1CC(=O)N1CCCc2c1c(=O)oc1ccc(OCc3ccccc3)cc21 (stereo not given)	.	.	.	3%	.	.
CC(N=c1ccccn1C(=O)Nc1ccc(Cl)cc1)c1ccco1 (stereo not given)	-10	?	2	-1%	10µM*	-7%[7.67 µM]
COc1ccc(N2C(=O)C(Cl)=C(N3CCOCC3)C2=O)cc1	-62*	7	-3	1%	15%	.
CCOc1cccc(-c2c(C(=O)N/N=C(\C)c3ccncc3)nnn2-c2nonc2N)c1	-62*	25	-4	-3%	-35%	.
CSc1ccc2c(c1)C(N1CCN(C)CC1)Cc1ccc(F)cc1S2 (stereo not given)	?	7	0	.	-32%	.
Oc1ccc(-c2csc(Nc3ncccn3)n2)cc1	3	10	4	-2%	?	2%
COc1ccc(-n2c(=S)[nH]c3cc(C(=O)NCc4cccnc4)ccc3c2=O)c(OC)c1	-71*	-15	0	3%	-30%	.
CN1CCN(c2ccccc2NC(=O)c2ccc(-c3ccc(Cl)cc3Cl)o2)CC1	-2	6	3	0%	-94%	?
Cc1ccc(O)c(C(=O)/C=C/c2ccc3c(c2)OCCCO3)c1	-16	7	-5	0%	7.1µM*	-47%
Cc1cc(Br)ccc1NC(=O)CSc1c2c(nc3ccccc13)CCC2	-5	.	.	4%	.	.
O=C(C[n+]1ccccc1Br)c1ccc(F)cc1	.	.	.	.	30%	.
CC(C)N1C(=O)/C(=C/c2nc3ccccc3c(=O)n2-c2ccccc2)c2ccccc21	.	12	-4	-1%	-99%	10µM*
COc1ccccc1CNC(=O)c1ccc(-c2nc(CS(=O)c3ccc(C)cc3)c(C)o2)cc1 (stereo not given)	-5	.	.	19%	.	.
Clc1ccc(-c2nc(Cc3ccccc3)no2)cc1	-8	-18	2	0%	?	-16%[46.1 µM]
COc1ccc2c3n(nc2c1)CCN=C3c1ccc(Cl)cc1	.	-20	0	2%	-20%	.
COc1ccccc1NC(=O)Cn1c(=O)n(-c2ccc(C)cc2)c(=O)c2c1cnn2C	.	.	.	18%	.	.
COc1cccc(CNC(=O)COC(=O)c2ccc(S(C)(=O)=O)c([N+](=O)[O-])c2)c1	.	-14	.	.	2%	.
Cc1ccc2nc(C)c(C(=O)N/N=C/c3ccc(C(=O)O)cc3)cc2c1	-62*	-6	-1	-2%	-4%	-16%
Cn1cc([N+](=O)[O-])c(C(=O)Nc2ccc(-c3nc4ccccc4[nH]3)cc2)n1	1	1	-2	4%	7.9µM*	5%
O=C(Cn1nnc(-c2ccccc2)n1)N1CCCCC1	-7	12	0	-1%	84%	.
O=C(Nc1ccc2nc(SCC(=O)N3CCOCC3)sc2c1)c1cccc(Br)c1	-98*	.	.	1%	.	.
COC(=O)c1ccc(Cn2cc(/C=C\[N+](=O)[O-])c3ccccc32)o1	-95*	-16	-6	-2%	-52%	.
CC(Sc1ccc2ccccc2n1)C(=O)O (stereo not given)	48	-2	0	11µM*	0%	?
SMILES	RXFP1 antag	Giardia kill	IL2 activator	RXFP1 ag	BRCA1 expr up	NPSR antag
COc1ccc(S(=O)(=O)Nc2cc3c(cc2NCc2ccccc2)n(C)c(=O)n3C)cc1	4	.	.	28µM*	.	.
COc1cc2c(cc1OC)CN(c1ccc(-c3ccccc3OC)nn1)CC2	-21	23	5	4%	-57%	-4%[46.1 µM]
Cn1ccnc1SCC(=O)c1ccc2ccccc2c1	-5	-5	3	4%	6.3µM*	-3%
CC[N+]1(CC)CCC(=C(c2ccccc2)c2ccccc2)C1C (stereo not given)	-6	.	.	.	.	.
NC(=O)NCCC1=CCCCC1	.	3	2	1%	5%	-3%[46.1 µM]
C[n+]1c2cc(N)ccc2cc2ccc(N)cc21 (tested in a mixture with another compound)	-9	.	.	.	.	.
COc1ccc(NC(=S)Nc2ccccn2)c(OC)c1	18	-7	-2	1%	5.6µM*	?
O=C(CCc1nnc(CCCc2ccccc2)o1)NCCc1ccccc1	8	4	-2	0%	4%	13%
COc1ccc(-c2noc(-c3cccnc3)n2)cc1OC	-14	-18	1	1%	7.9µM*	10%
